About 7,900 targets were measured; listed, in parts, are those with a hit and a random draw of the rest. About 0.6% of all pairs of compound and target were hits.
Columns and labels:
Test in all cases: log2 fold change, soluble protein after heating vs DMSO (PISA); higher = thermal stabilisation; K562 cells, 10 uM, 30 min; active = over 0.2 and 3.5 SD of the protein, either way, in both replicates (recomputed)
bafetinib = compound: Cc1ccc(NC(=O)c2ccc(CN3CC[C@H](N(C)C)C3)c(C(F)(F)F)c2)cc1Nc1nccc(-c2cncnc2)n1 [bafetinib]
Outline: (§1)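 K562 cells at 2×10^6 cells/mL were treated with 10 μM compound for 30 min. Aliquots were heated for 3 min across 48°C-58°C, pooled, and extracted in PBS with 0.5% NP-40 at 4°C; soluble protein was the supernatant after 21,000xg for 90 min. Soluble protein was quantified by TMTpro 16plex LC-MS/MS with channel sums equalised, and reported as log2 fold change in thermal stability against DMSO controls, with values from duplicates.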

[1] = compound: Cc1cccc(CC(=O)N2CCc3c2ccc(-c2cn(C)c4ncnc(N)c24)c3F)n1
Outline: as §1

nilotinib = compound: Cc1cn(-c2cc(NC(=O)c3ccc(C)c(Nc4nccc(-c5cccnc5)n4)c3)cc(C(F)(F)F)c2)cn1 [nilotinib]
Outline: as §1

[2] = compound: Cc1nc(Nc2n[nH]c3c2CN(C(=O)N[C@H](CN(C)C)c2ccccc2)C3(C)C)c2sccc2n1
Outline: as §1

dasatinib = compound: Cc1nc(Nc2ncc(C(=O)Nc3c(C)cccc3Cl)s2)cc(N2CCN(CCO)CC2)n1 [dasatinib]
Outline: as §1

[3] = compound: Cc1ncc(-c2ccnc(Nc3ccc(S(C)(=O)=O)cc3)n2)n1C(C)C
Outline: as §1

[4] = compound: Cn1cc(-c2ccc3c(c2)CCN3C(=O)Cc2cccc(C(F)(F)F)c2)c2c(N)ncnc21
Outline: as §1

[5] = compound: Cn1cc(-c2ccc3nnc(C(F)(F)c4ccc5ncccc5c4)n3n2)cn1
Outline: as §1

tipifarnib = compound: Cn1cncc1[C@@](N)(c1ccc(Cl)cc1)c1ccc2c(c1)c(-c1cccc(Cl)c1)cc(=O)n2C [tipifarnib]
Outline: as §1

mubritinib = compound: FC(F)(F)c1ccc(/C=C/c2nc(COc3ccc(CCCCn4ccnn4)cc3)co2)cc1 [mubritinib]
Outline: as §1

Measured: log2 fold change

MAGI1 (UniProt Q96QZ7)
inactive: bafetinib -0.055 | [1] -0.023 | nilotinib 0.015 | dasatinib 0.039 | [3] -0.044 | [4] 0.052 | [5] -0.079 | tipifarnib 0.079 | mubritinib -0.021
active: [2] -0.477

LDAH isoform 2 (UniProt Q9H6V9)
inactive: bafetinib -0.188 | [1] -0.027 | nilotinib 0.175 | [2] -0.122 | dasatinib -0.215 | [3] -0.035 | [4] 0.082 | [5] -0.025 | tipifarnib 0.076 | mubritinib 0.094

KLHDC4 (UniProt Q8TBB5)
UniProt Q8TBB5, sequence (Q8TBB5 whole entry, looked up): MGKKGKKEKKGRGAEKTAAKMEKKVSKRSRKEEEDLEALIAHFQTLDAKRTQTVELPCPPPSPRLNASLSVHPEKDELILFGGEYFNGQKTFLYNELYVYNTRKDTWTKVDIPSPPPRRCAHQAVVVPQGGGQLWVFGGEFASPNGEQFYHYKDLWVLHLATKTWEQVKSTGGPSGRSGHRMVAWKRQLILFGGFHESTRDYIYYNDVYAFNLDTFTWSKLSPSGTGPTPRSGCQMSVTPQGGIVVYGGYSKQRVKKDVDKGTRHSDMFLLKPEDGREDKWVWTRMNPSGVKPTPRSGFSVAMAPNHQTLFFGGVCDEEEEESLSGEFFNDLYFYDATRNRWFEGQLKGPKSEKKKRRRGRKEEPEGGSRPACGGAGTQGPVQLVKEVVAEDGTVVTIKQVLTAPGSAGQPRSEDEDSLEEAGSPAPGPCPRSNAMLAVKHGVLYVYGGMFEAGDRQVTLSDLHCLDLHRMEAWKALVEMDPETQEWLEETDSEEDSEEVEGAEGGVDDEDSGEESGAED
inactive: bafetinib 0.012 | [1] -0.018 | nilotinib 0 | [2] -0.067 | dasatinib 0.107 | [3] 0.156 | [4] -0.175 | [5] -0.23 | tipifarnib 0.106 | mubritinib -0.333

IKZF1 (UniProt Q13422)
UniProt Q13422, sequence (Q13422 whole entry, looked up): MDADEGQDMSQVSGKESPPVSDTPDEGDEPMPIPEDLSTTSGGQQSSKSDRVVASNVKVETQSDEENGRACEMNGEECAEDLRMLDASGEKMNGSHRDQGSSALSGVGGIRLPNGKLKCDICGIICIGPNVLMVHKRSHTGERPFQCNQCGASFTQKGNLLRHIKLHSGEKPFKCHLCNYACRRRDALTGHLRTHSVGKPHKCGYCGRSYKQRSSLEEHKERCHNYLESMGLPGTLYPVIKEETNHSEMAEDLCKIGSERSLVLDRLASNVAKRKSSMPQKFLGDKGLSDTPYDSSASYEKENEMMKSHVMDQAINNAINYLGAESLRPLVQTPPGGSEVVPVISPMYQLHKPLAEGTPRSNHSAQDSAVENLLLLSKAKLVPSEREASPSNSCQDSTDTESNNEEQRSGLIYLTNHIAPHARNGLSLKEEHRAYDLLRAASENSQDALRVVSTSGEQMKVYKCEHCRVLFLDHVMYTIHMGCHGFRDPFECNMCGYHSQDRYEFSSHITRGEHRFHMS
inactive: bafetinib -0.062 | [1] -0.004 | nilotinib 0.237 | [2] -0.347 | dasatinib -0.121 | [3] -0.112 | [4] 0.072 | [5] 0.119 | tipifarnib -0.026 | mubritinib -0.07

MIER1 isoform 12 (UniProt Q8N108)
inactive: bafetinib -0.016 | [1] 0.031 | nilotinib 0.012 | [2] -0.083 | dasatinib -0.028 | [3] -0.061 | [4] 0.056 | [5] -0.041 | tipifarnib -0.004 | mubritinib 0.052

MCUR1 (UniProt Q96AQ8)
inactive: bafetinib 0 | [1] 0 | nilotinib 0.015 | [2] 0.015 | dasatinib -0.037 | [3] -0.004 | [4] 0.031 | [5] -0.091 | tipifarnib -0.028 | mubritinib 0.044

KEAP1 (UniProt Q14145)
inactive: bafetinib -0.057 | [1] 0.032 | nilotinib -0.108 | [2] -0.108 | dasatinib -0.027 | [3] 0.021 | [4] -0.085 | [5] -0.07 | tipifarnib -0.047 | mubritinib 0.037

LPCAT3 (UniProt Q6P1A2)
UniProt Q6P1A2, sequence (Q6P1A2 whole entry, looked up): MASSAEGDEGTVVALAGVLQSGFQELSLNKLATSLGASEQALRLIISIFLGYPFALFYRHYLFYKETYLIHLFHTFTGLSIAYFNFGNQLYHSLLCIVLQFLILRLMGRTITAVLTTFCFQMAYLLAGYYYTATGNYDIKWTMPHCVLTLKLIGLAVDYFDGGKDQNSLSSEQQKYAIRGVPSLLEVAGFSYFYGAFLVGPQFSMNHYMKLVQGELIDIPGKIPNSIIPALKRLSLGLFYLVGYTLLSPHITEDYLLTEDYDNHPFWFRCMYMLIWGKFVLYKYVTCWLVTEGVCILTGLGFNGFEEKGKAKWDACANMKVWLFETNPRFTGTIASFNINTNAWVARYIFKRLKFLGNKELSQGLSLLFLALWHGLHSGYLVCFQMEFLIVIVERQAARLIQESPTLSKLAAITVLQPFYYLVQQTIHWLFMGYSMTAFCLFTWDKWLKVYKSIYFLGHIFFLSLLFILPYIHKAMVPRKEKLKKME
active: [3] 0.363
inactive: bafetinib 0.108 | [1] 0.063 | nilotinib 0.044 | [2] 0 | dasatinib 0.051 | [4] 0.153 | [5] -0.015 | tipifarnib -0.216 | mubritinib 0.034

IGFBP2 (UniProt P18065)
inactive: bafetinib -0.512 | [1] 0.026 | nilotinib -0.034 | [2] 0.142 | dasatinib -0.1 | [3] 0.17 | [4] 0.17 | [5] -0.095 | tipifarnib -0.1 | mubritinib -0.135

LARP4 isoform 4 (UniProt Q71RC2)
inactive: bafetinib 0.022 | [1] -0.027 | nilotinib -0.073 | [2] -0.147 | dasatinib 0 | [3] -0.028 | [4] -0.078 | [5] -0.103 | tipifarnib 0.071 | mubritinib -0.046

KIF21A isoform 4 (UniProt Q7Z4S6)
inactive: bafetinib 0.051 | [1] 0.079 | nilotinib -0.104 | [2] 0.083 | dasatinib -0.193 | [3] 0.037 | [4] -0.066 | [5] -0.073 | tipifarnib -0.039 | mubritinib 0.11

MAGEC2 (UniProt Q9UBF1)
UniProt Q9UBF1, sequence (Q9UBF1 whole entry, looked up): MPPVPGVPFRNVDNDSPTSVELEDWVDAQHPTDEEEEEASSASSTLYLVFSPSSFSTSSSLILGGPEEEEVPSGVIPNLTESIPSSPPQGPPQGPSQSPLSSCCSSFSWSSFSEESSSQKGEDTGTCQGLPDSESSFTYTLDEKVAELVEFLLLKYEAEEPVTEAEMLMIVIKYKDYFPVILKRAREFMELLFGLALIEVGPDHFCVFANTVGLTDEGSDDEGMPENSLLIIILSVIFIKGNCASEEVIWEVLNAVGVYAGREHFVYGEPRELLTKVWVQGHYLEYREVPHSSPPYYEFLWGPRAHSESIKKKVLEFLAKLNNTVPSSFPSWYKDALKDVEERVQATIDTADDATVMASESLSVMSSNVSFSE
inactive: bafetinib -0.024 | [1] -0.065 | nilotinib -0.02 | [2] 0.021 | dasatinib 0.059 | [3] 0 | [4] -0.056 | [5] -0.07 | tipifarnib -0.02 | mubritinib -0.015

LIAS (UniProt O43766)
UniProt O43766, sequence (O43766 whole entry, looked up): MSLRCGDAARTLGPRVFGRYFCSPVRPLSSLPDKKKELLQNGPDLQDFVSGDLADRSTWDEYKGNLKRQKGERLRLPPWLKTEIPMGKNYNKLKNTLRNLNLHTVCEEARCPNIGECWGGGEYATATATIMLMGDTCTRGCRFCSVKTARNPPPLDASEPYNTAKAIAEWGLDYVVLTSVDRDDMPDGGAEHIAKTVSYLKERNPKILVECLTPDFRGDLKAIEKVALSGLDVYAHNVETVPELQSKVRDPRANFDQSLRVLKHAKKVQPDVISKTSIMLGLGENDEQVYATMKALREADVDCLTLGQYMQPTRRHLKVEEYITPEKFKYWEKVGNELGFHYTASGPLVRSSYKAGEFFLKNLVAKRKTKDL
inactive: bafetinib -0.034 | [1] -0.079 | nilotinib 0.038 | [2] 0.003 | dasatinib 0.028 | [3] -0.059 | [4] -0.017 | [5] 0.059 | tipifarnib 0.098 | mubritinib 0.002

MFN2 (UniProt O95140)
UniProt O95140, sequence (O95140 whole entry, looked up): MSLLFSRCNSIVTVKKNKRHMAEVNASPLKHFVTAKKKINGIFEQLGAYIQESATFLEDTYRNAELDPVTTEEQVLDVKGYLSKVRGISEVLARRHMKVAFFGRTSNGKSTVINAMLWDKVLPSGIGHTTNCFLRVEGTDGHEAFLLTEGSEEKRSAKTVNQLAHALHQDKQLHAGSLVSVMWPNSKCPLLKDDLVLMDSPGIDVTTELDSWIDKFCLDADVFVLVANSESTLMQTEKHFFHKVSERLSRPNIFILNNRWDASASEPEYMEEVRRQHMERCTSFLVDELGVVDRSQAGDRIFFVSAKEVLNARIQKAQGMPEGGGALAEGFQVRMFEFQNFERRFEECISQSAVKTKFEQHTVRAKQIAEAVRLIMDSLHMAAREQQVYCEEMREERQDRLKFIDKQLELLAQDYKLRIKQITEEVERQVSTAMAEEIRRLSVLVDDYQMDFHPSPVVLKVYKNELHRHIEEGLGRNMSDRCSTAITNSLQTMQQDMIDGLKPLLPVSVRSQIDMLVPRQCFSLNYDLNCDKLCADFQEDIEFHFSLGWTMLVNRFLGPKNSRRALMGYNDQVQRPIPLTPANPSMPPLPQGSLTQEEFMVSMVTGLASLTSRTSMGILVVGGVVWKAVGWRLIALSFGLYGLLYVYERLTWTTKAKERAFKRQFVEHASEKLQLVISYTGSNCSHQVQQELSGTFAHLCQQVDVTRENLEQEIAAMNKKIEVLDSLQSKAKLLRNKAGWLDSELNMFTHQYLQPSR
inactive: bafetinib -0.106 | [1] 0.068 | nilotinib -0.002 | [2] -0.022 | dasatinib -0.024 | [3] -0.01 | [4] -0.004 | [5] 0.018 | tipifarnib -0.004 | mubritinib 0.019

ITIH4 (UniProt Q14624)
inactive: bafetinib -0.319 | [1] 0.117 | nilotinib -0.259 | [2] 0.194 | dasatinib 0.039 | [3] 0.225 | [4] 0.148 | [5] 0.114 | tipifarnib -0.038 | mubritinib -0.134

IPO9 (UniProt Q96P70)
inactive: bafetinib 0.019 | [1] 0.031 | nilotinib -0.016 | [2] -0.06 | dasatinib 0.04 | [3] 0.011 | [4] -0.069 | [5] -0.06 | tipifarnib -0.084 | mubritinib -0.005

KCTD2 (UniProt Q14681)
active: [1] -0.845
inactive: bafetinib -0.23 | nilotinib -0.144 | [2] 0.012 | dasatinib 0.146 | [3] -0.076 | [4] -0.102 | [5] -0.015 | tipifarnib 0.308 | mubritinib 0.113

IK (UniProt Q13123)
UniProt Q13123, sequence (Q13123 whole entry, looked up): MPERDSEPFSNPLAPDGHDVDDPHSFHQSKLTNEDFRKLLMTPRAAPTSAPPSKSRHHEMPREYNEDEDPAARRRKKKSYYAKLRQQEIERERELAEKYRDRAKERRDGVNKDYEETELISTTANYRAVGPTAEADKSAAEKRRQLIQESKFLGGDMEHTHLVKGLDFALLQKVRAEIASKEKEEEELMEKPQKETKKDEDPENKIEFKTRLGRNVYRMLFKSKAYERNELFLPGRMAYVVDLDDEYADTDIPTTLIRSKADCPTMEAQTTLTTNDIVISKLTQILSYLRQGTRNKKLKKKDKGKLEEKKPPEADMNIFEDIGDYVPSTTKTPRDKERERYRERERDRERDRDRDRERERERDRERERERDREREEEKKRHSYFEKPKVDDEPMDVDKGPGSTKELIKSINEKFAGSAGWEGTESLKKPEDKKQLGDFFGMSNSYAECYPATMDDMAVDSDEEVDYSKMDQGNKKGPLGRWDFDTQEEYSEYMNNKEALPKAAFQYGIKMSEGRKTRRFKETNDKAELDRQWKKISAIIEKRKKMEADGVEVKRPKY
inactive: bafetinib 0.013 | [1] -0.01 | nilotinib -0.062 | [2] -0.067 | dasatinib -0.025 | [3] 0.037 | [4] -0.007 | [5] -0.109 | tipifarnib 0.003 | mubritinib -0.067

IPO11 isoform 2 (UniProt Q9UI26)
inactive: bafetinib -0.056 | [1] 0.045 | nilotinib 0.012 | [2] -0.03 | dasatinib -0.049 | [3] 0.039 | [4] -0.008 | [5] -0.029 | tipifarnib -0.132 | mubritinib 0.069

MIEF1 (UniProt L0R8F8)
inactive: bafetinib -0.077 | [1] -0.001 | nilotinib -0.1 | [2] 0.067 | dasatinib 0.001 | [3] -0.093 | [4] 0.022 | [5] -0.053 | tipifarnib -0.03 | mubritinib -0.039

KPNA6 (UniProt O60684)
inactive: bafetinib -0.071 | [1] 0.078 | nilotinib -0.054 | [2] -0.038 | dasatinib -0.067 | [3] 0.003 | [4] -0.098 | [5] -0.015 | tipifarnib -0.033 | mubritinib -0.067

MFN1 (UniProt Q8IWA4)
UniProt Q8IWA4, sequence (Q8IWA4 whole entry, looked up): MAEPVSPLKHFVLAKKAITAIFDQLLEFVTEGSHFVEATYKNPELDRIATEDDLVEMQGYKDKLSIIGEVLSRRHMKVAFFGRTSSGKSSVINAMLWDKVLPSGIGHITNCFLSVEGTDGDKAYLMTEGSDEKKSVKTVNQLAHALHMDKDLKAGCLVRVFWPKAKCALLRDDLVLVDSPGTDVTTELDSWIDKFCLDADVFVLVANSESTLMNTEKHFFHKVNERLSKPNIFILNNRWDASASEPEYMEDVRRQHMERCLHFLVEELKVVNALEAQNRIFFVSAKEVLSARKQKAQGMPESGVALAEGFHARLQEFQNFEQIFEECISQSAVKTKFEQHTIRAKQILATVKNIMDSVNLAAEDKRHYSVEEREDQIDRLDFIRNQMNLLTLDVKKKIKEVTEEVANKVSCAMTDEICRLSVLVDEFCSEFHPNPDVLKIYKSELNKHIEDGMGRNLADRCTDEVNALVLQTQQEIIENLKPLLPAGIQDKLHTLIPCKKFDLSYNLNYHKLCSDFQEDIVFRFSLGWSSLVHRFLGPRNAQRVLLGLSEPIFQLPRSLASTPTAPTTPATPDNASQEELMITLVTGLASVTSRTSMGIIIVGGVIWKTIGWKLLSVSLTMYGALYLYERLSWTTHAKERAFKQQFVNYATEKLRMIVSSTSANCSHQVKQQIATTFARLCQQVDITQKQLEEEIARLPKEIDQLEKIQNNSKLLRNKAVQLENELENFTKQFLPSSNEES
inactive: bafetinib -0.114 | [1] -0.034 | nilotinib -0.005 | [2] -0.05 | dasatinib -0.054 | [3] 0.02 | [4] 0.032 | [5] -0.019 | tipifarnib 0.123 | mubritinib -0.01

LMBRD2 (UniProt Q68DH5)
UniProt Q68DH5, sequence (Q68DH5 whole entry, looked up): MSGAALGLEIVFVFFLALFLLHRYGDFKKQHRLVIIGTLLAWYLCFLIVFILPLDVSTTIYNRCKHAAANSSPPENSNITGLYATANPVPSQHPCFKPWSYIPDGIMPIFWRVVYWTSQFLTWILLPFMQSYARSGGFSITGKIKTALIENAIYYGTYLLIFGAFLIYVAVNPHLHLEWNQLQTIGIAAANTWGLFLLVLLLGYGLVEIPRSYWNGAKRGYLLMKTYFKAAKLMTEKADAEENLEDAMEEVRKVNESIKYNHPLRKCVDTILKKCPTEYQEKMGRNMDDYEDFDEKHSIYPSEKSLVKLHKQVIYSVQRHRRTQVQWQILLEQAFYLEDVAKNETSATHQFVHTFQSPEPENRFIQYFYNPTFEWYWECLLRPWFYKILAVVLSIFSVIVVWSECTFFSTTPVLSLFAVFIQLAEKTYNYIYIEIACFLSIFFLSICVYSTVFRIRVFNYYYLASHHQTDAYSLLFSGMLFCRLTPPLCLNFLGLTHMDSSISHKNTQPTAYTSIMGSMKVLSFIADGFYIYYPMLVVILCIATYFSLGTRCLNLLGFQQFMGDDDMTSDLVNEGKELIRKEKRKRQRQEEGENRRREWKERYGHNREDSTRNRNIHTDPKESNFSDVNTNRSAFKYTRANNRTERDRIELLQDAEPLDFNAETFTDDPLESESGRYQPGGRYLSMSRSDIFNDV
inactive: bafetinib -0.142 | [1] -0.006 | nilotinib -0.048 | [2] 0.041 | dasatinib 0.019 | [3] -0.028 | [4] -0.03 | [5] 0.043 | tipifarnib 0.189 | mubritinib -0.007

MAPK8 isoform 3 (UniProt P45983)
inactive: bafetinib -0.011 | [1] -0.048 | nilotinib 0.022 | dasatinib -0.318 | [4] 0.047 | [5] -0.058 | tipifarnib 0.001 | mubritinib -0.179
active: [2] 0.415 | [3] 0.495

JMJD6 isoform 3 (UniProt Q6NYC1)
inactive: bafetinib -0.067 | [1] 0.06 | nilotinib -0.011 | [2] -0.254 | dasatinib -0.009 | [3] -0.098 | [4] -0.008 | [5] -0.047 | tipifarnib 0.036 | mubritinib -0.065

LNPK (UniProt Q9C0E8)
inactive: bafetinib -0.081 | [1] -0.035 | nilotinib -0.001 | [2] -0.009 | dasatinib 0.052 | [3] -0.007 | [4] 0.025 | [5] 0.011 | tipifarnib 0.054 | mubritinib 0.072

IRF2BPL (UniProt Q9H1B7)
inactive: bafetinib -0.038 | [1] 0.012 | nilotinib -0.07 | [2] -0.034 | dasatinib -0.034 | [3] -0.029 | [4] 0.083 | [5] -0.084 | tipifarnib -0.067 | mubritinib -0.055

Reference: the supplement of paper PMC10849652
